Test results reported in PubChem BioAssay AID1159580 (chemical genetic matrix, 2015).
Where “and” joins values, the source holds several entries; their conditions need not be identical. Equal entries are not always repeated. About 2,000 (36%) of roughly 5,500 compounds were called active. Inconclusive results (about 18%) are left out. Rule as the data show it: active = normalized growth mostly below about 0.91 (no sharp cut-off); inconclusive = no clear call, values can overlap the other calls; inactive = mostly above about 0.92. This is one part of the list.

Assay: chemical genetic growth profiling, strain panel (AID 1159580);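 also: tested at 20 µM; growth read once vehicle control cultures reached saturation at 30 °C; 1 = growth at the plate median or of vehicle wells; lower values mean less growth of the strain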
Settings: S. cerevisiae deletion strains, growth OD

Measured: normalized growth

COc1ccc(-c2cc(=O)c3c(O)cc(O)cc3o2)cc1
0.957 (inactive) and 0.879 (active): locus YJL095W, strain BCK1, stronger effect = lower value
active: locus YHR079C, strain IRE1, stronger effect = lower value 0.847 | locus YJR066W, strain TOR1, stronger effect = lower value 0.792
inactive: locus YAL013W, strain DEP1, stronger effect = lower value 1.01 | locus YAL021C, strain ccr4, stronger effect = lower value 0.967 | locus YAL026C, strain drs2, stronger effect = lower value 0.975 | locus YAL030W, strain snc1, stronger effect = lower value 1 | locus YBL061C, strain skt5, stronger effect = lower value 1 | locus YBR009C, strain hhf1, stronger effect = lower value 0.939 | locus YBR021W, strain FUR4, stronger effect = lower value 1.02 | locus YBR023C, strain chs3, stronger effect = lower value 0.961 | locus YBR171W, strain sec66, stronger effect = lower value 0.999 | locus YBR229C, strain ROT2, stronger effect = lower value 1 | locus YBR231C, strain swc5, stronger effect = lower value 0.981 | locus YBR279W, strain paf1, stronger effect = lower value 0.977 | locus YCL011C, strain gbp2, stronger effect = lower value 0.958 | locus YCL016C, strain dcc1, stronger effect = lower value 0.955 | locus YCL029C, strain bik1, stronger effect = lower value 0.976 | locus YCL069W, strain vba3, stronger effect = lower value 0.967 | locus YCR088W, strain abp1, stronger effect = lower value 0.987 | locus YDL005C, strain med2, stronger effect = lower value 1.02 | locus YDL035C, strain GPR1, stronger effect = lower value 1.03 | locus YDL040C, strain nat1, stronger effect = lower value 0.996 | locus YDL074C, strain BRE1, stronger effect = lower value 0.95 | locus YDL101C, strain DUN1, stronger effect = lower value 0.978 | locus YDL185W, strain tfp1, stronger effect = lower value 0.963 | locus YDL192W, strain arf1, stronger effect = lower value 0.989 | locus YDR001C, strain nth1, stronger effect = lower value 0.988 | locus YDR069C, strain doa4, stronger effect = lower value 1.02 | locus YDR101C, strain arx1, stronger effect = lower value 0.985 | locus YDR137W, strain rgp1, stronger effect = lower value 0.87 | locus YDR159W, strain sac3, stronger effect = lower value 0.996 | locus YDR162C, strain NBP2, stronger effect = lower value 0.999 | locus YDR195W, strain ref2 1.1 | locus YDR297W, strain sur2, stronger effect = lower value 0.994 | locus YDR318W, strain mcm21, stronger effect = lower value 0.982 | locus YDR334W, strain swr1, stronger effect = lower value 0.992 | locus YDR335W, strain msn5, stronger effect = lower value 0.978 | locus YDR388W, stronger effect = lower value 0.979 | locus YDR392W, strain spt3, stronger effect = lower value 0.804 | locus YDR502C, strain sam2, stronger effect = lower value 0.984 | locus YEL003W, strain gim4, stronger effect = lower value 0.963 | locus YEL037C, strain rad23, stronger effect = lower value 0.994 | locus YEL061C, strain CIN8 (second series), stronger effect = lower value 0.988 | locus YEL061C, strain CIN8, stronger effect = lower value 0.987 | locus YER015W, strain faa2, stronger effect = lower value 0.964 | locus YER016W, strain bim1, stronger effect = lower value 1.01 | locus YER110C, stronger effect = lower value 0.972 | locus YER111C, strain swi4, stronger effect = lower value 1.01 | locus YER155C, strain BEM2 (second series), stronger effect = lower value 0.966 | locus YER155C, strain BEM2, stronger effect = lower value 0.991 | locus YER167W, strain BCK2, stronger effect = lower value 1 | locus YFR010W, strain ubp6, stronger effect = lower value 1.01 | locus YGL078C, strain dbp3, stronger effect = lower value 0.978 | locus YGL086W, strain mad1, stronger effect = lower value 0.989 | locus YGL167C, strain pmr1, stronger effect = lower value 1.01 | locus YGL173C, strain kem1, stronger effect = lower value 1.01 | locus YGL227W, strain vid30, stronger effect = lower value 0.99 | locus YGL240W, strain doc1, stronger effect = lower value 0.975 | locus YGL248W, strain PDE1, stronger effect = lower value 0.984 | locus YGL253W, strain hxk2, stronger effect = lower value 0.964 | locus YGR135W, strain pre9, stronger effect = lower value 0.984 | locus YGR252W, strain gcn5, stronger effect = lower value 1.04 | locus YHR013C, strain ard1, stronger effect = lower value 1.06 | locus YHR027C, strain rpn1, stronger effect = lower value 1.01 | locus YHR079C, strain IRE1 (second series), stronger effect = lower value 0.971 | locus YHR094C, strain hxt1, stronger effect = lower value 0.992 | locus YHR129C, strain ARP1, stronger effect = lower value 0.998 | locus YHR142W, strain chs7, stronger effect = lower value 0.914 | locus YHR200W, strain rpn10, stronger effect = lower value 0.979 | locus YIL066C, strain RNR3, stronger effect = lower value 1.01 | locus YIL073C, strain SPO22, stronger effect = lower value 0.942 | locus YIL125W, strain kgd1, stronger effect = lower value 0.996 | locus YIR030C, strain dcg1, stronger effect = lower value 0.981 | locus YJL092W, strain hpr5, stronger effect = lower value 0.983 | locus YJL095W, strain BCK1 (second series), stronger effect = lower value 0.998 | locus YJL115W, strain asf1, stronger effect = lower value 1 | locus YJL129C, strain trk1, stronger effect = lower value 0.946 | locus YJL134W, strain LCB3, stronger effect = lower value 1 | locus YJL154C, strain vps35, stronger effect = lower value 0.999 | locus YJL164C, strain tpk1, stronger effect = lower value 0.931 | locus YJL166W, strain qcr8, stronger effect = lower value 0.965 | locus YJL168C, strain set2, stronger effect = lower value 0.999 | locus YJL187C, strain SWE1 (second series), stronger effect = lower value 0.979 | locus YJL187C, strain SWE1, stronger effect = lower value 1.01 | locus YJR043C, strain POL32, stronger effect = lower value 1.04
1.01 (inactive) and 0.823 (active): locus YHR030C, strain SLT2, stronger effect = lower value
